Screening results (PubChem)
HCMV antiviral = inhibitors of human cytomegalovirus; HFF cells, HCMV-luciferase reporter, 72 h; active compounds read low; activity change, negative = inhibition, % at 57.5 µM; 4.5% of 410,000 active; AID 1259415; in the data active means activity change below about -60%; inconclusive means no clear call, values can overlap the other calls; inactive means above about -39%
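Two-dose cell screen: HFF monolayers treated with compounds and infected with luciferase-expressing HCMV at 1 PFU/cell, 72 h at 37C, then lysed for luciferase measurement.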
HCV inh = inhibitors of hepatitis C virus infection; Huh7.5.1 HCVcc-Cre infection, luciferase reporter, 44 h; 3.4% of 340,000 active; Potency, µM (titrated, usually from 41.8 µM), usual class: inhibitors
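HCVcc-Cre virus at an moi near 0.5 was added right after compound to cells cultured 4 h from seeding (1,000 cells/well). Luciferase activity was determined 44 h later, 15 min after substrate addition at RT.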
Pf growth 48h = P. falciparum growth inhibition at 48 hours (one generation). 5.9% of 310,000 active. P. falciparum luciferase growth in erythrocytes, 48 h. AID 504832. Potency, µM (series often up to 28.7 µM), usual class: inhibitors
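Here the parasites carry a stable luciferase gene and grow inside erythrocytes in Albumax-based RPMI medium with compound for one erythrocytic cycle. Activity is scored as loss of luminescent signal.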
Pf growth 96h = P. falciparum growth inhibition at 96 hours | P. falciparum luciferase reporter growth, 96 h | Potency, µM (top dose mostly 28.7 µM), hits mostly inhibitors | 6.9% of 320,000 active | AID 504834
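Compounds incubated with erythrocytes infected by luciferase-expressing P. falciparum (2% hematocrit, 0.05% parasitemia final) for 96 hours, 37 C in 5% CO2. Growth inhibition scored as decreased luciferase luminescence.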
Numbers stand for hits; n = inactive; u = inconclusive; x = no result given; ! = not confirmed by another sample; [ ] = another dose, or the depositor's remark. Only some compounds are listed: those with a hit (about 13% of all), similar ones and a draw of the others. Unless noted, the call rests on the fitted dose curve; in most records, active means well fitted inhibition curve with a large enough effect; inconclusive means small, poorly fitted or top-dose-only effect, or another doubt; inactive means no such curve, though single readings can be large or run the other way.

SMILES	HCMV antiviral	HCV inh	Pf growth 48h	Pf growth 96h
Cc1ccccc1NC(=O)C1CCN(S(=O)(=O)c2ccccc2)CC1	-78	x	x	x
Cc1ccc(CNC(=O)C(C)n2c(=O)cc(C(F)(F)F)c3c(C)nn(C)c32)cc1 (configuration not stated)	n	x	x	x
COc1ccc(NC(=O)c2cc(-c3ccc(F)cc3)no2)cc1OC	n	x	x	x
Clc1cccc(Cl)c1CON/C=N/c1ncnc2sccc12	u	11µM	u	u
O=C1c2ccccc2-c2nnc(-c3ccc(F)cc3)cc21	n	n	n	u
COc1ccccc1-c1noc(-c2ccc(NCc3cccnc3)c([N+](=O)[O-])c2)n1	n	x	x	x
COC(=O)/C=c1/s/c(=C(/C#N)C(=O)N2CCOCC2)n(-c2ccccc2)c1=O	n	n	x	n
CC(C)(C)c1cc(Cl)c(O)c(NC(=S)NC(=O)c2cccnc2)c1	-95	u	u	n
Cc1ccc(NC(=O)c2cnc(SCC(=O)N3CCOCC3)n(C)c2=O)cc1	n	x	x	x
O=C1N(Cc2cccc(Cl)c2)C[C@@H]2C[C@@H](c3ccsc3)N3CCC[C@@]123	u	n	8.3µM	n
COC(=O)c1cc(S(=O)(=O)NCc2cccs2)c[nH]1	n	n	n	12µM
Cc1ccc2c(c1)nnn2C1CCN(S(=O)(=O)c2cccc(S(=O)(=O)N(C)C)c2)CC1	n	10µM	10.4µM	u
Cc1c(CN2CCC(C(=O)Nc3cccc(-c4cccc(Cl)c4)c3)CC2)cnn1C	u	u	u	n
Brc1cccc(/C=N/Nc2nc(N3CCCCC3)nc(N3CCCCC3)n2)c1	x	x	n	n
COCCOC(=O)c1[nH]c2c(c1C)C(=O)CC(c1ccc(N(C)C)cc1)C2 (configuration not stated)	n	12.6µM	11.7µM	u
Clc1cccc(CON/C=N/c2ncnc3sccc23)c1	n	u	u	n
COc1ccc(/C=C\c2onc(C)c2S(=O)(=O)N2CCC(C(=O)Nc3ccc(C)cc3C)CC2)cc1	n	x	x	x
COC(=O)[C@]12C[C@H](CC(=O)NCC3CCCCC3)C(=O)N(Cc3ccccc3)C1=C[C@H](C(C)(C)C)O[C@@H]2C	n	x	x	x
O=C(CSc1ccsc1[N+](=O)[O-])Nc1cccc(F)c1	n	n	n	n
O=C1CN(C(=O)COc2ccc([N+](=O)[O-])cc2Cl)c2ccccc2N1	n	n	2.94µM	10.4µM
COc1ccc(NC(=O)c2ccc(S(=O)(=O)N3CCCCCC3)cc2)c(OC)c1	n	u	n	13.1µM
CN(C(=O)c1ccc(NC(=O)Cc2cccc(NC(=O)C3CCCN(C(=O)C4CCCC4)C3)c2)cc1)C1CC1 (configuration not stated)	n	u	x	x
CCN(CC)C(=O)c1sc2c(c1C)c(=O)n(Cc1ccccc1)c(=O)n2Cc1c(C)cc(C)cc1C	n	x	x	x
O=c1oc2ccccc2c2c1C1O[C@](c3ccsc3)(Cc3c1ccc1ccccc31)O2	x	x	n[5.75 µM]	u
c1ccc(OCCN2C3=NCCN3c3ccccc32)cc1	n	u	n	u
SMILES	HCMV antiviral	HCV inh	Pf growth 48h	Pf growth 96h
COc1ccc2nc(N3CCN(C(=O)c4ccco4)CC3)sc2c1	n	x	x	x
COc1ccc(CNC(=O)c2ccc3c(c2)CCN3S(=O)(=O)c2ccc(C)cc2)cc1	n	x	x	x
Cc1ccc(NC(=O)CCCc2nnc3n(C)c(=O)c4sccc4n23)cc1F	n	x	x	x
CC1=C(C(=O)OCc2ccccc2)C(/C=C/c2ccccc2)NC(=S)N1 (configuration not stated)	n	8.91µM	u	u
O=C(Nc1c(-c2ccccc2)nc2ccccn12)c1ccccc1F	-64!	n	x	n
O=C1/C(=C/c2ccco2)Oc2c1ccc(O)c2CN1CCCCC1	u	n	u	u
Cn1c(/C(C#N)=C(\O)c2cccc(F)c2)nc2ccccc21	n	n	n	n
FC(F)(F)c1nnc(-c2ccccc2)nc1N1CCOCC1	n	n	n	n
O=C(c1ccc2ccccc2c1)N1CCN(c2ccc([N+](=O)[O-])c(N3CCOCC3)c2)CC1	n	u	7.4µM	8.3µM
Cc1ccc2[nH]c(CSc3nnc(NC(=O)COc4ccccc4C)s3)cc(=O)c2c1	n	x	x	x
Cn1nc(C(C)(C)C)cc1C(=O)N1CCCCC1c1cc(C(=O)NCc2ccc(F)cc2)no1 (configuration not stated)	-75	x	x	x
CCN(Cc1ccncc1)C(=S)Nc1ccc(Cl)cc1	n	n	n	n
CC(C)C1/C(=N/O)CC(c2ccccc2)NC1c1ccccc1 (configuration not stated)	n	u	13.1µM	9.28µM
O=S1(=O)c2ccccc2N(Cc2ccccc2Cl)c2ccccc21	n	x	x	x
COc1cccc(/C=C2/SC(=S)N(CCC(=O)N3CCOCC3)C2=O)c1	n	u	u	n
Cc1ccc(C(=O)NNC(=O)C2CCN(S(=O)(=O)c3ccc(C)cc3)CC2)cc1	n	n	2.6µM	n
O=C(CSC1=NNC(c2ccccn2)S1)Nc1ccc(C(F)(F)F)cc1 (configuration not stated)	-74.7	n	u	u
COc1ccccc1Cn1c(C)c(C(=O)NCc2ccc(C#N)cc2)sc1=O	n	x	x	x
COc1ccc(CC(=O)Nc2cccc3ncccc23)cc1OC	n	n	n	n
Cc1ccc(S(=O)(=O)N2CCN(c3nc(C)c4c(c3C#N)CC(C)(C)OC4)CC2)cc1	n	n	6.6µM	n
Cc1ccc(CNc2nc(-c3cccs3)nc3ccccc23)cc1	n	n	u	u
N[C@@H](Cc1c[nH]c2ccccc12)c1nnc(SCc2ccccc2)o1	n	n	n	n
CC(NC(=O)/C(C#N)=C/c1ccc([N+](=O)[O-])o1)c1ccccc1 (configuration not stated)	-101	u	n	n
Cc1cccc(N2CCN(C(=O)c3ccc(N4CCCC4=O)cc3)CC2C)c1 (configuration not stated)	n	u	n	u
CCCS(=O)(=O)NCCc1sc2nc(-c3ccc(F)cc3)nn2c1C	-71	x	x	x
SMILES	HCMV antiviral	HCV inh	Pf growth 48h	Pf growth 96h
CC(C)c1nc2oc3c(NCC4CCCO4)ncnc3c2c2c1CCC2 (configuration not stated)	n	11.2µM	1.85µM	2.94µM
COc1ccc(-c2cc(OC)c3ccccc3n2)cc1	n	u	n	n
CN(C(=O)c1ccc(NC(=O)Cc2cccc(NC(=O)C3CCCN(C(=O)C4CC4)C3)c2)cc1)C1CCCC1 (configuration not stated)	n	n	15µM	u
CC(C)NC(=O)C1(O)c2ccccc2NC(=O)N1c1ccc(Cl)c(Cl)c1 (configuration not stated)	n	n	n	10.4µM
COc1cccc(/C=N/NC(=O)c2ccc(=O)[nH]n2)c1O	n	n	5.86µM	n
COc1ccc(CCn2c(N)c(C#N)c3nc4ccccc4nc32)cc1OC	n	n	5.9µM	n
CN1CCN(C(=S)NC(=O)c2ccccc2Br)CC1	n	n	n	1.9µM
CCn1c2ccccc2c2nnc(SCC(=O)Nc3c(C)n(C)n(-c4ccccc4)c3=O)nc21	n	n	u	12µM
COc1ccc(-c2cc([C@H]3[C@@H]4C=CCC[C@@]4(C)C(=O)N3Cc3ccccc3)ccc2F)cc1OC	n	10µM	u	u
Cn1cnnc1Sc1ccc(C(=O)NCCC(c2ccccc2)c2ccccc2)cc1[N+](=O)[O-]	u	u	8.3µM	u
CCO[C@@H]1OC(C(=O)NCc2nc3ccccc3[nH]2)=C[C@H](C(C)(C)C)[C@H]1CCCO	-80	n	x	x
CN1Cc2cccnc2N(C)Cc2cc(Cl)ccc21	u	u	n	n
